Bioassay records as filed in PubChem BioAssay.
D2 ag-1: agonists of human D2 dopamine receptor; P14416; HEK293 T-REx D2 cells, calcium flux agonist mode; activation, % at 2 µM; 0.53% of 340,000 active;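 active means activation over 3 SD above normal in the single-dose calcium agonist read, cut at about 30% in these data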; further: 0% is about no effect
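In this primary screen, compounds producing a positive calcium signal within 180 s of addition to tetracycline-induced, force-coupled HEK293 Trex D2 cells are flagged; cells are dye-loaded with a no-wash calcium kit beforehand.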
D2 PAM-1: D2 dopamine receptor (human) potentiation | P14416 | HEK293 T-REx D2, calcium flux, EC20 dopamine potentiation | potentiation, % at 10 µM | 0.34% of 340,000 active;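 active means potentiation over 3 SD above the plate norm, cut at about 30% in these data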; further: 0% is about no effect
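Primary screen. Calcium kinetics in induced HEK293 T-REx D2 cells: compound pre-addition 180 s, EC20 dopamine, 180 s more.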
D2 ag-2: activates the human D2 dopamine receptor; 0.084% of 360,000 active; P14416; DiscoveRx PathHunter D2 beta-arrestin, luminescence, 90 min; 100% = 57 uM dopamine signal; activation, % (concentration not given with the values); in the data active means activation above about 40%; inconclusive means between about 15% and that limit
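Agonist mode: compounds alone added to overnight-plated D2 PathHunter cells for 90 min at 37 C, with 57 uM final dopamine (EC100) defining full response. Beta-arrestin recruitment detected by chemiluminescent reagent, read after 1 h at ambient temperature.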
D2 antagonist: D2 dopamine receptor (human) antagonism; P14416; HEK293 TREx D2 cells, calcium flux, dopamine EC80; inhibition, % at 10 µM; 2% of 340,000 active; AID 485344; in the data active means inhibition above about 30%; inactive means below that, where a call was filed; further: 0% is about no effect
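Inhibition of EC80 dopamine-driven calcium flux, recorded kinetically, defines activity here; cells are a tetracycline-induced HEK293 T-REx line expressing force-coupled D2.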
D2 PAM-2: human D2 receptor positive allosteric modulation | P14416 | DiscoveRx D2 beta-arrestin cells, luminescence, 90 min; 100% = 57 uM dopamine signal | potentiation, % (test concentration not listed) | 0.23% of 360,000 active | AID 624464; in the data active means potentiation above about 50%; inconclusive means mostly about 30% to 49%
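PathHunter beta-arrestin assay in DiscoveRx D2 cells. Compounds were added with an EC20 of dopamine (50 nM final) for 90 min at 37 deg C. Luminescence was read 1 h after detection reagent, with 57 uM dopamine as the EC100 control.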
D3 ag: confirmation of human D3 dopamine receptor agonists, beta-arrestin | shares compounds with D2 ag-1 | DiscoveRx D3 beta-arrestin cells, luminescence, 90 min | Potency, µM (doses to about 76.9 µM), inactives show top-dose activation, actives largely listed as activators | 4% of 2,300 active | AID 720506;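 further: potency means the concentration at half of the fitted maximal effect; 100% = dopamine control response; nearly all actives have a fitted effect of over 70% in size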
Target sequence (P35462 whole entry, looked up): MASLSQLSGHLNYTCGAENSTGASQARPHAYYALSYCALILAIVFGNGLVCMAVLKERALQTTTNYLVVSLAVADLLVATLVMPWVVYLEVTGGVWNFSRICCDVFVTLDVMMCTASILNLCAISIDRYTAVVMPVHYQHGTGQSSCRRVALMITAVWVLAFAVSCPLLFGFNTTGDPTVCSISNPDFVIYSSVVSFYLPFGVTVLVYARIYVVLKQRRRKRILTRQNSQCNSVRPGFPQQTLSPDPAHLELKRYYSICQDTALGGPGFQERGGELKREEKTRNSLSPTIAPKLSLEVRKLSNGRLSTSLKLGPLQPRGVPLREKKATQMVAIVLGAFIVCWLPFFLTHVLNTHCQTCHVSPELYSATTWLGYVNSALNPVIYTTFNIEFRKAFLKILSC
D2 ag-3: D2 receptor agonism, beta-arrestin counterscreen | shares compounds with D2 ag-1 | DiscoveRx PathHunter D2 beta-arrestin, luminescence, 90 min; response scale: percent relative to full dopamine signal | Potency, µM (doses to about 76.9 µM), for the others: at the top dose activation, actives largely listed as activators | 5.9% of 2,300 active | AID 720507; further: potency means the concentration at half of the fitted maximal effect; % of control where 0% means no effect; nearly all actives have a fitted effect of over 70% in size
* marks the source's active call; other numbers are inactive results; ? = inconclusive; . = no result given. In the library only some 2.4% were active in any assay of this set; here they are far more common. Unless noted, the call rests on the fitted dose curve; in most records, active means well fitted activation curve with a large enough effect; inconclusive means small, poorly fitted or top-dose-only effect; inactive means flat fitted curve, though single readings scatter.

SMILES	D2 ag-1	D2 PAM-1	D2 ag-2	D2 antagonist	D2 PAM-2	D3 ag	D2 ag-3
CN(C(=O)c1ccc(NC(=O)Cc2ccc(NC(=O)C3CCN(C(=O)c4ccccc4)CC3)cc2)cc1)C1CC1	1	2	-4	-3	-14	-4%	-5%
COc1ccc(-n2c(C)cc(C(=O)Cn3nc(C(=O)O)c4ccccc4c3=O)c2C)cc1	0	-4	3	-4	-4	.	.
COc1cc(/C=C2\SC(=S)N(Nc3ncc(C(F)(F)F)cc3Cl)C2=O)ccc1O	21	-11	-14	-1	-36	.	.
CCOC(=O)N1CCN(C(=O)COc2cccc3c2CCN(CC)C3=O)CC1	0	4	3	1	-1	.	.
CC1CCN(c2ccc(C(=O)NCc3ccco3)cc2[N+](=O)[O-])CC1	0	2	-1	6	-14	-10%	-11%
O=S(=O)(c1ccc(OCC(O)CN2CCN(c3ccc(F)cc3)CC2)cc1)N1CCOCC1 (configuration not stated)	76*	-17	13	67*	-10	8%	?
Brc1cccc(OCCN2CCc3ccccc3C2)c1	52*	-31	-4	96*	-2	25%	1%
COc1ccccc1OCCCCN1CCCCC1	.	-19	2	.	-6	.	.
CCCCCn1c(=O)c(C(=O)c2ccccc2)nc2ccccc21	0	16	0	1	2	.	.
CC(=O)Nc1ccc(OCC(=O)c2ccc(C)cc2C)cc1	1	2	0	4	-6	.	.
S=C(c1ccccc1)N1CCN(C(=S)c2ccccc2)CC1	0	-8	3	12	10	.	.
CCc1nnc(NC(=O)c2ccc3c(=O)n4c(nc3c2)CCCCC4)s1	6	1	-1	-4	2	-10%	-4%
CCOC(=O)c1sc(NC(=O)c2c(CC)noc2C)nc1C	0	-10	-1	0	0	-2%	-1%
Cc1ccc(NC(=O)CNC(=O)c2ccc3c(c2)OCO3)nc1	1	-2	2	5	-9	-14%	-4%
Cc1cc(C(=O)NNC(=O)CCN2CCN(c3ccccc3)CC2)c2ccccc2n1	72*	-24	4	67*	-2	16%	?
O=C1CCC(C(=O)N(CCO)Cc2ccccc2)CN1CCc1cccc(F)c1 (configuration not stated)	.	.	-2	.	-9	.	.
COc1ccc(C2(CCN)CC(C)N(C)CC2C)cc1 (configuration not stated)	31*	-17	0	23	-14	-4%	3%
Cc1ccc(CSCCNC(=O)/C=C/c2ccc(Cl)cc2)cc1	-1	-2	-1	-9	-2	.	.
c1ccc(SCCN2CCN(c3ccccc3)CC2)cc1	23	-20	5	60*	-35	-9%	10%
Cc1cc(C)n(-c2nc3sc4c(c3c3nnc(SC(C)C)n23)CC(C)(C)OC4)n1	.	.	0	.	-24	.	.
CC(C)(C)c1ccc(NC(=O)Cn2cnc3cc([N+](=O)[O-])ccc3c2=O)cc1	0	-3	?	-5	27	.	.
COc1ccc(-c2nc(CSCC(=O)N3CCc4ccccc4C3)c(C)o2)cc1OC	0	22	-7	45*	-10	.	.
Cc1ccc(S(=O)(=O)N(C)C)cc1NC(=O)COC(=O)CN1C(=O)c2ccccc2C1=O	0	-15	-4	-20	-29	4%	-4%
CCCS(=O)(=O)N1CCCC(C(=O)NCCN2CCOCC2)C1 (configuration not stated)	0	13	1	16	17	.	.
CCc1ccc(NC(=O)CC2C(=O)N(c3ccccc3)C(=O)N2C(C)C)cc1 (configuration not stated)	0	-1	.	.	.	.	.
SMILES	D2 ag-1	D2 PAM-1	D2 ag-2	D2 antagonist	D2 PAM-2	D3 ag	D2 ag-3
O=C(c1cccs1)N1CCN(CCc2ccccc2)CC1	43*	-13	6	42*	-14	15%	15%
CCOc1cc(C(=O)N/N=C/c2ccoc2)cc(OCC)c1OCC	0	-15	-3	9	-24	.	.
C[C@H](NC(=O)c1nc[nH]c1C(=O)NC(c1ccccc1)c1ccccc1)C(=O)OC(C)(C)C	.	.	-1	.	-11	.	.
Cc1ccc(NC(=O)CN2CCN(C3CCCCC3)C(=O)C2=O)cc1C	1	-2	.	.	.	.	.
Cc1ccc(S(=O)(=O)N(C)C)cc1NC(=O)C1CCN(C(=O)Nc2ccccc2)CC1	1	-29	0	73*	-30	-2%	-4%
O=C(c1cc(COc2ccc(F)cc2Cl)on1)N1CC[C@@H]2CCCC[C@H]2C1	1	12	-4	-3	-18	.	.
Cc1cc(/C=C(\C#N)C(N)=O)c(C)n1-c1ccc(N2CCOCC2)c([N+](=O)[O-])c1	55*	5	4	4	16	21%	8%
O=S(=O)(c1ccccc1F)N1CCN(CCOc2ccccc2)CC1	31*	-21	-1	39*	-28	21%	16%
CC(=O)NC(c1ccccc1)c1nc(-c2cccc(F)c2)cs1 (configuration not stated)	.	.	-3	.	-2	.	.
O=C(CCN1CCC(c2ccccc2)C1)c1cccs1 (configuration not stated)	0	-23	-1	11	-16	.	.
CCOc1ccc2nc(NC(=O)c3nc(SCc4ccc(C)cc4)ncc3Cl)sc2c1	.	1	.	.	.	.	.
Cn1nnnc1Sc1ncnc2scc(-c3cccs3)c12	0	31*	.	-6	.	-1%	-2%
CCC1(c2ccc(F)cc2)NC(=O)N(CC(=O)N2CCOCC2)C1=O (configuration not stated)	-1	-7	-1	13	-1	.	.
CCOC(=O)c1cccc(OCC(O)CNCCOc2ccccc2F)c1 (configuration not stated)	81*	-31	47*	83*	4	15%	?
CCOC(=O)N1CCC(NC(=O)c2ccc(CS(=O)c3cccc(Cl)c3)o2)CC1 (configuration not stated)	44*	-15	1	54*	-7	-3%	0%
